# Measurements: the supplement of paper PMC6555819
# How the values were obtained:
# Assay in all cases: PBM binding z-score (relative to random genomic background probes); higher = stronger binding; sequences stand for … in GC…GCGATTGACAGCGTAGAATGAAGG
# [1] = system: PPARg:RXRa DBDmut IVT, anti-RXR (DBD mutation: RXRa K156A/R161A, NR concentration 270 nM, RXRa partner concentration 90 nM)
# Procedure, shortened: (§1)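 Ligand-free nuclear receptor dimers were bound for 1 h to custom Agilent 4×180K protein-binding microarrays. Detection used antibodies against each partner (one per run). Binding z-scores rest on regression-normalized fluorescence, with random background probes as the reference.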
# [2] = system: PPARg:RXRa IVT, anti-PPARg (NR concentration 270 nM, RXRa partner concentration 90 nM)
# Procedure, shortened: as §1
# [3] = system: PPARg DBDmut:RXRa IVT, anti-PPARg (DBD mutation: PPARg1 K132A/R137A, NR concentration 270 nM, RXRa partner concentration 90 nM)
# Procedure, shortened: as §1
# [4] = system: PPARg DBDmut IVT, anti-PPARg (DBD mutation: PPARg1 K132A/R137A, NR concentration 270 nM)
# Procedure, shortened: as §1
# [5] = system: PPARg homodimer (NR concentration 180 nM)
# Procedure, shortened: as §1
# [6] = system: PXR:RXRa (NR concentration 270 nM, RXRa partner concentration 90 nM)
# Procedure, shortened: as §1
# [7] = system: PXR homodimer (NR concentration 270 nM)
# Procedure, shortened: as §1
# [8] = system: RARa:RXR (NR concentration 270 nM, RXRa partner concentration 90 nM)
# Procedure, shortened: as §1
# [9] = system: RARa homodimer (NR concentration 270 nM)
# Procedure, shortened: as §1
# [10] = system: RARb:RXRa (NR concentration 270 nM, RXRa partner concentration 90 nM)
# Procedure, shortened: as §1
# [11] = system: RARb homodimer (NR concentration 270 nM)
# Procedure, shortened: as §1
# [12] = system: RARg:RXRa (NR concentration 270 nM, RXRa partner concentration 90 nM)
# Procedure, shortened: as §1
# [13] = system: RARg homodimer (NR concentration 270 nM)
# Procedure, shortened: as §1
# [14] = system: RXRa DBDmut IVT, anti-RXR (DBD mutation: RXRa K156A/R161A, NR concentration 90 nM)
# Procedure, shortened: as §1
# [15] = system: RXRa homodimer (NR concentration 180 nM)
# Procedure, shortened: as §1
# [16] = system: THRa:RXRa (NR concentration 90 nM, RXRa partner concentration 90 nM)
# Procedure, shortened: as §1
# [17] = system: THRa homodimer (NR concentration 90 nM)
# Procedure, shortened: as §1
# [18] = system: VDR homodimer (NR concentration 270 nM)
# Procedure, shortened: as §1
Sequence,PBM binding z-score [1],PBM binding z-score [2],PBM binding z-score [3],PBM binding z-score [4],PBM binding z-score [5],PBM binding z-score [6],PBM binding z-score [7],PBM binding z-score [8],PBM binding z-score [9],PBM binding z-score [10],PBM binding z-score [11],PBM binding z-score [12],PBM binding z-score [13],PBM binding z-score [14],PBM binding z-score [15],PBM binding z-score [16],PBM binding z-score [17],PBM binding z-score [18]
CAAACTAGGTCAAGCGGTCAAAGTCCGCTTCCCG,8.54,8.61,4.37,1.14,3.03,2.21,0.102,3.33,0.747,4.62,4.55,5.64,6.19,1.57,4.04,3.23,0.992,1.5
CCAGACCGGTGAGAAGGTAACTCAGCCTCGATTA,-0.324,-0.727,-1.57,-1.1,0.768,-0.393,-0.18,-0.155,0.901,-0.00175,0.199,0.0096,0.0397,-0.539,-0.308,-0.0126,-0.0326,0.281
CAGCCTAGGTCAGGGCCACTATAGGAGGAACGTT,1.2,1.84,-0.722,-1.19,0.834,0.356,-0.684,0.936,-0.384,3.44,2.67,3.08,3.7,0.123,1.84,2.19,0.516,-0.129
CAAACTAGGTCAAGGTCAAAGTCGGTTTGTGCCA,8.86,8.63,3.11,0.796,3.64,5.25,2.25,5.33,2.13,5.19,5.13,6.18,6.97,3.21,6.34,4.35,3.74,4.46
ATCTCTAGGTAACAAGTTCTGTGAAAGAGAGGAC,3.07,2.91,1.35,1.11,0.9,0.15,0.424,0.67,0.681,0.332,0.522,0.565,0.579,0.302,0.105,1.12,0.878,0.424
AGTCAAAGTTCAGGACGTGGTAACGTAAAGCACG,-0.468,1.64,0.643,0.0633,1.68,2.15,0.643,1.86,0.703,4.15,3.13,4.04,4.85,2.76,2.67,2.37,0.614,1.49
ACTAGCAGGCCAAGTGTGGGTCACTCAAACAAAG,2.05,2.79,-0.334,-0.527,0.309,0.546,-0.107,1.35,-1.55,1.79,2.25,2.53,1.51,-0.502,0.982,1.44,-0.207,-0.135
ATCGACAGGTCGACGAGGTGAGTATACACCGTTT,-0.262,0.929,0.221,0.384,0.58,0.461,-0.437,1.54,0.5,1.53,0.949,1.55,1.78,0.12,1.58,2.58,0.428,0.49
CGAACGAGGGCATGACTTGATAGCAAATGCCGAT,2.69,1.81,-0.27,-0.449,-0.43,0.219,-0.361,0.614,-0.682,2.01,0.668,1.26,1.54,2.16,0.981,1.2,-0.168,0.849
GTACCAAGGTGAATAGGTCGTTGCTGAGTAGGCG,1.82,2.55,-0.221,0.00615,0.964,0.496,-0.427,1.55,-0.268,1.96,1.71,2.56,1.13,-0.0766,1.53,1.8,0.155,-0.166
CAAACTAGGTCACCGGAAGGTCAAAGTCCGCATG,8.69,8.91,2.7,2.01,6.37,5.88,1.99,6.98,2.38,5.37,5.88,8.43,7.82,2.05,6.69,4.6,2.95,3.43
CCTGTTAGTTGACCATAAGGGCAACCGAAGCTCG,0.268,0.863,0.531,0.804,1.39,0.426,0.794,0.804,1.03,1.74,2.14,1.2,0.916,0.329,0.511,1.88,1.5,0.539
CGTACTGGGCCAAAAAGGTCATTGATGCCGATAA,4.13,3.76,-0.0861,-0.32,3.08,4.6,3.5,4.94,1.6,3.87,4.63,4.76,4.11,1.07,4.86,3.15,0.617,2.61
TCTAATTGGTCACGGAGGTCACACACGACGGGTA,2.78,4.04,1.67,1.69,3.37,4.81,1.7,4.76,2.23,4.2,4.68,5.01,5.18,1.55,5.28,3.73,2.75,3.23
TCATATAGGTAAAGGTGGAAGTCGAACGATATGA,3.45,2.86,1.27,1.48,0.634,0.357,0.267,0.637,0.638,0.387,0.0636,0.544,0.404,1.02,0.958,-0.14,-0.387,0.109
